Measurements: the supplement of paper PMC12350171
Counter-ions that a name gives are not always drawn. Values without a mark were called inactive.

How the values were obtained:
Conditions in all cases: 20 µM
[1] = test system: Salmonella enterica typhimurium; test: growth AUC normalised to DMSO control (fraction of control); higher = less growth inhibition, active = hit call of the paper
In short: (§1)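 For the AUC endpoint, growth curves were integrated by the trapezoidal rule up to the exponential-to-stationary transition and normalised to DMSO controls on the same plate. The curves came from OD578 readings taken hourly for 24 h, in three biological replicates. Pathogens had been passaged anaerobically twice and inoculated at an OD578 of 0.01 into pre-reduced mGAM plates carrying 20 μM compound and 1% DMSO, sealed with breathable membranes. Medium for Haemophilus parainfluenzae also contained hemin and NAD.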

Shigella flexneri = test: as above
In short: as §1

Vibrio cholerae = test: as above
In short: as §1

[2] = test system: Yersinia pseudotuberculosis; test: as above
In short: as §1

P. vulgatus RND KO = test: growth AUC normalised to DMSO control (median) (fraction of control); higher = less growth inhibition, active = hit call of the paper
In short: (§2)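 Each strain went through two overnight passages under anaerobic conditions before growth in mGAM in 96-well plates, starting at OD578 0.01, with each compound from the approved-drug library at 20 μM and 1% DMSO. Inside an anaerobic incubator, OD578 was recorded every hour for 24 h. Growth curves were cut off at entry into stationary phase, and the area under the curve was calculated by the trapezoidal rule and normalised to vehicle wells on the same plate. Reported values are medians of three biological replicates.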

P. vulgatus WT = test: as above
In short: as §2

[3] = test system: S. enterica typhimurium WT; test: as above
In short: as §2

[4] = test system: S. enterica typhimurium tolC KO; test: as above
In short: as §2
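For growth AUC normalised to DMSO control (median) in this document: active when median AUC fell below 0.1.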

Row | Compound | growth AUC normalised to DMSO control [1] | growth AUC normalised to DMSO control (Shigella flexneri) | growth AUC normalised to DMSO control (Vibrio cholerae) | growth AUC normalised to DMSO control [2] | growth AUC normalised to DMSO control (P. vulgatus RND KO) | growth AUC normalised to DMSO control (P. vulgatus WT) | growth AUC normalised to DMSO control [3] | growth AUC normalised to DMSO control [4]
1 | CC1(C)OC(=O)NC1=O [Dimethadione] | 0.972 | 0.995 | 1.01 | 0.998 | 1.02 | 1 | 0.99 | 0.997
2 | CNCCC(Oc1ccccc1OC)c1ccccc1 (centres undefined) [Nisoxetine hydrochloride] | 0.949 | 1.02 | 1 | 0.993 | 1.01 | 1 | 0.957 | 0.91
3 | COc1cc(-c2ccc(=O)[nH]n2)ccc1OC(F)F [Zardaverine] | 0.99 | 0.999 | 0.955 | 0.998 | 1 | 1.02 | 0.995 | 0.997
4 | CCS(=O)(=O)CCn1c([N+](=O)[O-])cnc1C [Tinidazole] | 1.01 | 0.99 | 1 | 0.971 | 0.0183 (active) | 0.0185 (active) | 1 | 0.995
5 | CS(=O)(=O)c1ccc(C2=C(c3ccccc3)C(=O)OC2)cc1 [Rofecoxib] | 1.01 | 0.99 | 1.02 | 0.995 | 1 | 1.03 | 1 | 0.98
6 | CC(=O)CC(c1ccccc1)c1c(O)c2ccccc2oc1=O (centres undefined) [Warfarin] | 0.999 | 0.996 | 0.945 | 0.999 | 1 | 1.03 | 0.999 | 0.988
7 | CCN(CC)CCOC(=O)c1ccc(N)cc1 [Procaine hydrochloride] | 1 | 0.992 | 1.01 | 1 | 1.02 | 0.989 | 0.992 | 0.998
8 | CN1[C@@H]2CC[C@H]1C[C@@H](OC(c1ccccc1)c1ccccc1)C2 [Benztropine mesylate] | 1 | 1.01 | 1 | 1.01 | 0.944 | 0.904 | 0.998 | 0.195
9 | Cc1c(Cl)cccc1Nc1ccccc1C(=O)O [Tolfenamic acid] | 1 | 0.961 | 0.901 | 0.963 | 0.802 | 0.803 | 1.02 | 0.992
10 | COc1ccccc1OCC(O)CO (centres undefined) [Guaifenesin] | 0.998 | 1.02 | 1.01 | 0.992 | 0.984 | 0.987 | 0.995 | 0.99
11 | CO[C@H]1/C=C/O[C@@]2(C)Oc3c(C)c(O)c4c(O)c(c(/C=N/N5CCN(C)CC5)c(O)c4c3C2=O)NC(=O)/C(C)=C\C=C\[C@H](C)[C@H](O)[C@@H](C)[C@@H](O)[C@@H](C)[C@H](OC(C)=O)[C@@H]1C [Rifampicin] | 0.23 (active) | 0.118 (active) | 1.01 | 0.0362 (active) | 0.0135 (active) | 0.0147 (active) | 0.523 | 0.254
12 | CC1(C)O[C@@H]2C[C@H]3[C@@H]4C[C@H](F)C5=CC(=O)C=C[C@]5(C)[C@@]4(F)[C@@H](O)C[C@]3(C)[C@]2(C(=O)CO)O1 [Fluocinolone acetonide] | 1 | 1.01 | 1.02 | 1 | 0.975 | 0.967 | 1 | 0.993
13 | CC(C(=O)O)c1ccc(N2Cc3ccccc3C2=O)cc1 (centres undefined) [Indoprofen] | 0.992 | 1.01 | 1.03 | 1.01 | 0.975 | 0.971 | 0.993 | 0.997
14 | O=C1CN(/N=C/c2ccc([N+](=O)[O-])o2)C(=O)N1 [Nitrofurantoin] | 0.974 | 0.843 (active) | 0.964 | 0.999 | 0.253 | 0.556 | 0.836 | 0.858
15 | CCN(CC)CCCC(C)Nc1ccnc2cc(Cl)ccc12 (centres undefined) [Chloroquine diphosphate] | 0.997 | 0.982 | 1.01 | 1.01 | 1.02 | 1.02 | 1 | 1
16 | CC(C)n1c(/C=C/C(O)CC(O)CC(=O)O)c(-c2ccc(F)cc2)c2ccccc21 (centres undefined) [Fluvastatin sodium salt] | 0.985 | 0.995 | 0.997 | 0.996 | 1 | 1 | 1 | 0.931
17 | N=C(N)N/N=C/c1c(Cl)cccc1Cl [Guanabenz acetate] | 0.936 (active) | 0.998 | 1.03 | 0.973 | 0.983 | 0.98 | 0.946 | 0.967
18 | C[C@@H]1CN(c2c(F)c(N)c3c(=O)c(C(=O)O)cn(C4CC4)c3c2F)C[C@H](C)N1 [Sparfloxacin] | 0.00775 (active) | 0.047 (active) | 0.0469 (active) | 0.0357 (active) | 0.0205 (active) | 0.0159 (active) | 0.0129 (active) | 0.00501 (active)
19 | CC/C(=C(/CC)c1ccc(O)cc1)c1ccc(O)cc1 [Diethylstilbestrol] | 1 | 0.983 | 0.93 | 0.973 | 0.744 | 0.827 | 1 | 0.827
20 | CN[C@@H]1[C@H](O)[C@H](NC)[C@H]2O[C@@]3(O)C(=O)C[C@@H](C)O[C@H]3O[C@@H]2[C@H]1O [Spectinomycin dihydrochloride] | 0.896 (active) | 1.01 | 1.02 | 0.933 (active) | 1.01 | 1 | 0.961 | 0.871
21 | Cc1c(N)c(=O)n(-c2ccccc2)n1C [Ampyrone] | 0.996 | 0.998 | 0.965 | 0.986 | 1.04 | 1 | 1 | 1
22 | OCCOCCN1CCN(C2=Nc3ccccc3Sc3ccccc32)CC1 [Quetiapine hemifumarate] | 0.999 | 0.978 | 0.991 | 0.981 | 0.946 | 0.91 | 1.01 | 0.977
23 | C[C@]12CC[C@@H]3c4ccc(O)cc4C[C@@H](CCCCCCCCC[S+]([O-])CCCC(F)(F)C(F)(F)F)[C@H]3[C@@H]1CC[C@@H]2O (some centres undefined) [Fulvestrant] | 1.01 | 1.09 | 1.01 | 0.994 | 1.05 | 1.02 | 1.02 | 0.998
24 | CN(C)C/C=C(/c1ccc(Br)cc1)c1cccnc1 [Zimelidine dihydrochloride monohydrate] | 0.996 | 0.999 | 1 | 1.03 | 1.04 | 1.04 | 1.02 | 0.983
25 | Nc1nc(=O)[nH]cc1F [Flucytosine] | 0.983 | 0.968 | 0.961 | 1.01 | 0.996 | 0.991 | 1 | 0.965
26 | CCCCOC(=O)c1ccc(O)cc1 [Butylparaben] | 1.01 | 0.969 | 0.896 | 0.962 | 0.974 | 1 | 0.994 | 0.953
27 | N=C(N)NC(=N)NCCc1ccccc1 [Phenformin hydrochloride] | 1.01 | 0.995 | 1.01 | 0.987 | 1.01 | 1.04 | 0.994 | 0.986
28 | CC(=O)OCC(=O)[C@@]1(OC(C)=O)[C@@H](C)C[C@H]2[C@@H]3C[C@H](F)C4=CC(=O)C=C[C@]4(C)[C@@]3(F)[C@@H](O)C[C@@]21C [Diflorasone Diacetate] | 1 | 0.977 | 1.01 | 1.01 | 1 | 1.03 | 0.997 | 1
